miR-122 inh = miR-122 suppressors via Renilla sensor increase, primary screen, cell-based, Huh7 psiCHECK-miR122, Renilla luciferase, single point; 48 h; activation, % at 12.5 µM; actives 0.14% (n = 340,000);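 active = mean activation of 30% or more, with every replicate also reaching 30%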;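 note: 0% = median of neutral control wells and 100% = median of positive control wells; higher luciferase signal means stronger suppression of miR-122 activity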
An asterisk follows results filed as active. Shown is part of a subset that was picked to be rich in hits.

SMILES	miR-122 inh
CCC(=O)Nc1ccc2c(c1)C(=O)N(C)C[C@@H](OC)[C@@H](C)CN(C(C)=O)[C@@H](C)CO2	-3
C/C=C/c1cnc2c(c1)C(=O)N([C@H](C)CO)C[C@@H](C)[C@@H](CN(C)C(=O)Cc1cccnc1)O2	-15
C[C@@H]1CN([C@@H](C)CO)S(=O)(=O)c2ccc(C#Cc3ccccc3)cc2O[C@@H]1CN(C)S(=O)(=O)c1ccccc1F	-24
C[C@@H]1CN([C@H](C)CO)S(=O)(=O)c2ccc(/C=C/c3ccccc3)cc2O[C@@H]1CN(C)C(=O)c1ccccc1	20
C[C@H](CO)N1C[C@H](C)[C@H](CN(C)Cc2ccncc2)Oc2ncc(-c3cccc(F)c3)cc2C1=O	-4
CCCNC(=O)N(C)C[C@@H]1Oc2cc(C#CC(C)C)ccc2S(=O)(=O)N([C@H](C)CO)C[C@H]1C	-10
CN1C(=O)c2cc(NC(=O)c3ccc(C(F)(F)F)cc3)ccc2OC[C@@H]2O[C@H](CC(=O)NC3Cc4ccccc4C3)CC[C@H]21	37*
CO[C@@H]1CN(C)C(=O)c2cc(NC(=O)Nc3ccccc3)ccc2OC[C@H](C)NC[C@@H]1C	-2
C/C=C/c1cnc2c(c1)C(=O)N([C@@H](C)CO)C[C@H](C)[C@@H](CN(C)C(=O)Nc1ccccc1F)O2	-3
C[C@@H]1CN([C@H](C)CO)S(=O)(=O)c2ccc(-c3cncnc3)cc2O[C@@H]1CN(C)C(=O)Cc1ccncc1	5
C[C@@H]1CN([C@H](C)CO)S(=O)(=O)c2ccc(C#Cc3ccccc3F)cc2O[C@H]1CN(C)C(=O)Cc1ccccc1	1
CO[C@H]1CN(C)C(=O)c2cc(NC(=O)Nc3ccccc3)ccc2OC[C@@H](C)NC[C@H]1C	0
CO[C@@H]1CN(C)C(=O)c2cc(NC(C)=O)ccc2OC[C@H](C)N(C(=O)c2ccccc2)C[C@H]1C	0
C/C=C/c1cnc2c(c1)C(=O)N([C@@H](C)CO)C[C@@H](C)[C@@H](CN(C)C(=O)Cc1cccnc1)O2	-5
CC(=O)N(C)C[C@@H]1Oc2cc(C#C[C@H](C)O)ccc2S(=O)(=O)N([C@@H](C)CO)C[C@@H]1C	-1
Cc1ccc(S(=O)(=O)N(C)C[C@@H]2Oc3cc(C#CC4CCCC4)ccc3S(=O)(=O)N([C@H](C)CO)C[C@@H]2C)cc1	3
CO[C@@H]1CN(C)C(=O)c2ccc(NC(=O)NC(C)C)cc2OC[C@@H](C)NC[C@@H]1C	-1
CC(=O)N(C)C[C@H]1Oc2cc(/C=C/c3ccccc3)ccc2S(=O)(=O)N([C@@H](C)CO)C[C@H]1C	34*
C[C@H](CO)N1C[C@H](C)[C@H](CN(C)C(=O)c2ccc(F)cc2)Oc2ncc(C3=CCCCC3)cc2C1=O	3
Cc1cc(C(=O)Nc2cccc3c2O[C@H](CN(C)Cc2ccc(C(F)(F)F)cc2)[C@@H](C)CN([C@H](C)CO)C3=O)n(C)n1	-276
CCOC(=O)c1ccc(-n2ccnc2)c(NC(=O)c2cccc(Br)c2)c1	-128
C[C@@H]1CN([C@@H](C)CO)C(=O)c2cc(C#Cc3ccccn3)cnc2O[C@@H]1CN(C)C(=O)CCN1CCCCC1	9
C/C=C/c1ccc2c(c1)O[C@H](CN(C)Cc1ccccc1)[C@@H](C)CN([C@@H](C)CO)S2(=O)=O	-9
Cc1ccccc1NC(=O)Nc1ccc2c(c1)C(=O)N(C)[C@@H]1CC[C@H](CC(=O)NCC3CC3)O[C@@H]1CO2	47*
C[C@H](CO)N1C[C@H](C)[C@@H](CN(C)CC2CCCCC2)Oc2c(NC(=O)C3CC3)cccc2C1=O	-114
SMILES	miR-122 inh
CC(C)NC(=O)N(C)C[C@@H]1Oc2cc(-c3ccccc3)ccc2S(=O)(=O)N([C@H](C)CO)C[C@@H]1C	0
COc1ccc(NC(=O)CN(C)C(=O)/C=C/c2ccc(OCc3ccccc3)cc2)cc1	43*
C[C@@H]1CN([C@@H](C)CO)S(=O)(=O)c2ccc(C#Cc3cccc(F)c3)cc2O[C@@H]1CN(C)C(=O)CN1CCOCC1	-3
C[C@H](CO)N1C[C@H](C)[C@H](CN(C)C(=O)C2CCCCC2)Oc2ncc(C#CC3(O)CCCC3)cc2C1=O	1
CCCN(C)C[C@@H]1Oc2cc(C#CC3(O)CCCC3)ccc2S(=O)(=O)N([C@@H](C)CO)C[C@@H]1C	2
CCC(=O)N(C)C[C@H]1Oc2ncc(C#C[C@H](C)O)cc2C(=O)N([C@H](C)CO)C[C@@H]1C	0
Cc1cc(C(=O)N/N=C/c2cc(Br)ccc2OC(=O)c2ccccc2)n[nH]1	32*
CO[C@@H]1CN(C)C(=O)c2cc(NC(=O)Cc3ccccc3)ccc2OC[C@@H](C)N(C)C[C@H]1C	-6
O=C(c1cccnc1)N1C[C@H]2[C@@H](c3ccccc31)[C@H](CO)N2C(=O)Nc1ccccc1Cl	40*
CCCNC(=O)N1C[C@@H](C)[C@H](OC)CN(C)C(=O)c2cc(NS(=O)(=O)CC)ccc2OC[C@@H]1C	1
CC(C)CC#Cc1cnc2c(c1)C(=O)N([C@H](C)CO)C[C@H](C)[C@@H](CN(C)C(=O)C1CCCCC1)O2	-10
COc1ccccc1-c1cnc2c(c1)C(=O)N([C@@H](C)CO)C[C@@H](C)[C@@H](CN(C)Cc1ccc(C(=O)O)cc1)O2	-111
COc1ccc(CN(C)C[C@H]2OCCCC[C@H](C)Oc3ccc(NC(=O)Nc4ccc(C(F)(F)F)cc4)cc3C(=O)N([C@@H](C)CO)C[C@@H]2C)cc1	31*
COc1ccc(OC)c(Nc2nc(N)nc(CCl)n2)c1	32*
COc1cccc(OCc2cc(/C=N/Nc3ccc(C(=O)O)cc3)ccc2OC)c1	47*
C[C@H]1CN([C@@H](C)CO)C(=O)c2cccc(NC(=O)C3CCCCC3)c2O[C@@H]1CN(C)Cc1ccc(C(=O)Nc2ccccc2N)cc1	-13
Cc1ccc(C2CN=NC23CCc2ccccc2C3=O)cc1 (stereo not drawn)	51*
Cc1ccc(C2CC(C(F)(F)F)n3nc(C(=O)NCc4ccco4)cc3N2)cc1 (stereo not drawn)	41*
CCC(=O)N(C)C[C@@H]1Oc2cc(C#C[C@@H](C)O)ccc2S(=O)(=O)N([C@H](C)CO)C[C@H]1C	-5
C[C@H]1CN([C@@H](C)CO)C(=O)c2cc(C#Cc3ccccn3)cnc2O[C@H]1CN(C)C(=O)CCN1CCCCC1	2
C/C=C/c1cnc2c(c1)C(=O)N([C@H](C)CO)C[C@@H](C)[C@H](CN(C)S(=O)(=O)c1ccc(C)cc1)O2	5
CC(C)CC#Cc1ccc2c(c1)O[C@@H](CN(C)C(=O)C1CCOCC1)[C@@H](C)CN([C@@H](C)CO)S2(=O)=O	-29
CCCN1C[C@@H](C)[C@H](OC)CN(C)C(=O)c2ccc(NS(C)(=O)=O)cc2OC[C@@H]1C	-1
C[C@H]1CN([C@@H](C)CO)C(=O)c2cc(Br)cnc2O[C@H]1CN(C)CC1CCOCC1	12
CCC(=O)Nc1ccc2c(c1)C(=O)N(C)C[C@@H](OC)[C@@H](C)CN(Cc1ccccc1OC)[C@@H](C)CO2	-6
CC(C)CC#Cc1ccc2c(c1)O[C@H](CN(C)C(=O)NC1CCCC1)[C@@H](C)CN([C@@H](C)CO)S2(=O)=O	-30
C[C@H]1CN([C@@H](C)CO)C(=O)c2cc(C#CCc3ccccc3)cnc2O[C@H]1CN(C)C(=O)C1CCCCC1	2
CC(=O)N(C)C[C@@H]1Oc2cc(C#CC3(O)CCCC3)ccc2S(=O)(=O)N([C@@H](C)CO)C[C@H]1C	3
COc1cccc(C#Cc2ccc3c(c2)O[C@@H](CN(C)C(=O)c2ccccn2)[C@@H](C)CN([C@@H](C)CO)S3(=O)=O)c1	5
